In PubChem BioAssay AID2156 (Johns Hopkins Ion Channel Center, 2009):
The whole screen tested about 310,000 compounds, of which about 3,400 (1.1%) were called active. This is one part of a sample in which actives are shown more often than they occur. Values without a mark were called inactive.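 Rule for the calls: active = fluorescence ratio B-score at most minus 3 library SDs, with starting brightness B-score within 2 library SDs (cut at about -5.5 in these data); inactive = the rest, inconclusive results apart.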 Square brackets hold non-standard residues; d marks the D form. Peptide text beside a SMILES is read from it. * marks the point of attachment. ξ: configuration not given here. Cbz = O=C(OCc1ccccc1)*; ξL = CC(C)CC(N)C(=O)O; Bz = O=C(c1ccccc1)*; ξP = O=C(O)C1CCCN1

Each compound was assayed against Potassium voltage-gated channel subfamily KQT member 2 (Rattus norvegicus) (UniProt O88943) (assay: rat KCNQ2 potassium channel inhibitors, primary screen, cell-based, CHO-K1, FluxOR thallium flux, B-score (AID 2156)). Conditions: 20 min, at 10 µM; stronger effect = lower value.
Sequence of Potassium voltage-gated channel subfamily KQT member 2 (Rattus norvegicus) (O88943 whole entry, looked up): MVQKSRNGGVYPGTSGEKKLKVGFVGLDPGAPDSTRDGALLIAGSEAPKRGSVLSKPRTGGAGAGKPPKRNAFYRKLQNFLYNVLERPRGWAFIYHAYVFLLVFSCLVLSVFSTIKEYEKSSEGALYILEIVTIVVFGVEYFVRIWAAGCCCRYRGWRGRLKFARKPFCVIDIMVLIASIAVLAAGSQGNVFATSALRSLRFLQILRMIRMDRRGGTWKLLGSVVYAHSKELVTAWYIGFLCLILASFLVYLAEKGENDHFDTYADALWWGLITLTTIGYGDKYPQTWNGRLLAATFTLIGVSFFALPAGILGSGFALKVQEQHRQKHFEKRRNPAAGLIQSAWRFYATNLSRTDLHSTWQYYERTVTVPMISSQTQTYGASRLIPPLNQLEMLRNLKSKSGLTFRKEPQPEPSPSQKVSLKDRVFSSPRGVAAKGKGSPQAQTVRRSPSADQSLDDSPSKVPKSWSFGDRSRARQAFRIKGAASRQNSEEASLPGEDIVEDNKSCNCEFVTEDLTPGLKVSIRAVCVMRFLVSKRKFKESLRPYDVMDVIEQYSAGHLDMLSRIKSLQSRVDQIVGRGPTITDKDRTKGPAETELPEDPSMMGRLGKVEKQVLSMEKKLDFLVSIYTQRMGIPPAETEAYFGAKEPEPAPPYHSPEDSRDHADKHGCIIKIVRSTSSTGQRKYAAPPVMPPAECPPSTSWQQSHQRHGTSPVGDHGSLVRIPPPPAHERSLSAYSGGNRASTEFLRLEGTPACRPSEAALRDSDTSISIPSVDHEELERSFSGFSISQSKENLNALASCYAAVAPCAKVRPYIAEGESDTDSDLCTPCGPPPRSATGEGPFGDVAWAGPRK

SMILES	B-score
O=C(NC(Cc1ccccc1)C(=O)N1CCCC1C(=O)O)c1ccccc1 (stereo not drawn) (Bz-Phe-Pro-OH; configuration not given here)	-0.06
O=C(O/N=C(/c1ccccc1)c1ccncc1)c1ccccc1[N+](=O)[O-]	-1.04
O=C(CN1CCC(O)(c2ccccc2)CC1)Nc1ccc2c(c1)OCCO2	inactive
Nc1c(-c2ccccc2)nnn1Cc1ccccc1	inactive
COCCN(C(=O)COC(=O)Cc1cccc(OC)c1)c1c(N)n(Cc2ccccc2)c(=O)[nH]c1=O	inactive
COC(OC)c1ccnc(SCc2ccccc2Cl)n1	-0.02
COc1ccc(CCNC(=O)C(=O)NCC2CCCN2S(=O)(=O)c2cccs2)cc1OC (configuration not stated)	inactive
CCCCCC(=O)N1CCN(S(=O)(=O)c2ccc3c(c2)OCCCO3)CC1	-1.36
CCOC(=O)C(C)Sc1nc2ccccc2c(=O)n1CC1CCCCC1 (configuration not stated)	-10.1 (active)
COc1cc(C(=O)OCC(=O)N(CC(C)C)C2CCS(=O)(=O)C2)ccc1OCC(C)C (configuration not stated)	inactive
CC1CN(c2nc(-c3ccccc3)nnc2-c2ccccc2)CC(C)O1 (configuration not stated)	-6.3 (active)
O=C(c1cc(C(=O)N2CCN(c3ccc(F)cc3)CC2)cc([N+](=O)[O-])c1)N1CCN(c2ccc(F)cc2)CC1	-5.93 (active)
CCN(C(=O)COC(=O)c1sccc1C)c1c(N)n(Cc2ccccc2)c(=O)[nH]c1=O	inactive
CCOc1ccc(S(=O)(=O)Nc2cccc(C(=O)NCC3(N4CCCCC4)CCCCC3)c2)cc1	-0.94
Cc1csc2nc(O)c(C(=O)NCCN3CCOCC3)c(=O)n12	inactive
Cc1nn(C)c(C)c1NS(=O)(=O)c1ccc(OC(F)(F)F)cc1	inactive
CSc1ccc(/C=C2\NC(=O)NC2=O)cc1	inactive
Cc1ccc(C(=O)NNC(=O)C(C)Oc2ccc3ccccc3c2)o1 (configuration not stated)	inactive
O=[N+]([O-])c1cc(Cl)cc(/C=N/NC(=S)Nc2cc(S(=O)(=O)N3CCOCC3)ccc2Cl)c1O	-8.14 (active)
CN1CCc2ccccc2C1Cc1ccccc1NC(=O)c1sc2ccccc2c1Cl (configuration not stated)	-6.56 (active)
Cc1ccc(SCC(=O)Nc2ccc3c(c2)OCCO3)cc1	inactive
CC(C)CC(NC(=O)C1CCCN1C(=O)[C@@H](C)NC(=O)OCc1ccccc1)C(=O)NCC(N)=O (some centres not stated) (Cbz-[dA][ξP][ξL]G-NH2)	inactive
COc1ccc(S(=O)(=O)N2CCCCC2)cc1NC(=O)C1CC(=O)N(c2ccc3c(c2)OCCO3)C1 (configuration not stated)	-0.27
O=C(c1cccc([N+](=O)[O-])c1)N1CCN(Cc2ccccc2)CC1	inactive

SMILES	B-score
Cn1ccsc1=NC(=O)c1cc(S(=O)(=O)N2CCOCC2)ccc1Cl	-2.45
O=C(COc1coc(CN2CCN(c3ccccc3F)CC2)cc1=O)N1CCc2ccccc21	inactive
CCCCCCCCCCCCN1C(=O)CSC1c1cccnc1 (configuration not stated)	-6.52 (active)
CC(OC(=O)CCCOc1ccccc1)C(=O)Nc1ccc(Cl)cn1 (configuration not stated)	inactive
CCCC(=O)Nc1ccc(Cl)c(NC(=O)c2ccc(Br)o2)c1	inactive
CN1CCN(C2Cc3ccc(Cl)cc3Sc3ccc(F)cc32)CC1 (configuration not stated)	-4.84
Cc1cccc(N2CCN(C(c3ccccc3)c3nnnn3CC3CCCO3)CC2)c1C (configuration not stated)	-1.18
CCc1ccccc1NC(=O)/C(=C/c1ccccc1)c1ccccc1	-9.3 (active)
CC(Sc1nn(-c2ccc(Cl)cc2)c(=S)s1)C(=O)NCC1CCCO1 (configuration not stated)	-0.45
Cc1ccccc1NC(=O)NCC1CCN(Cc2cccc(Cl)c2)CC1	inactive
O=C(CCN1CCc2ccccc2C(O)(c2ccccc2)C1)c1ccc2c(c1)OCCO2 (configuration not stated)	-6.97 (active)
Cc1ccc(Cl)cc1NC(=O)c1ccccn1	-3.49
Cn1c(-c2ccc(F)cc2)cnc1SCC(=O)NNC(=O)Cc1ccccc1	inactive
CCCCn1c(N)c(N(Cc2ccccc2OC)C(=O)COc2cc(C)ccc2Cl)c(=O)[nH]c1=O	-0.97
Cc1cc(NC(=O)CSc2nc3cc(Cl)ccc3c(=O)n2Cc2ccco2)no1	inactive
CC(=O)n1cc([C@@H]2C=C(C(=O)N3CCN(Cc4ccc5c(c4)OCO5)CC3)O[C@H](OCc3ccc(CO)cc3)C2)c2ccccc21	-6.49 (active)
CCN(C(=O)CSc1nnc(-c2ccc(OC(F)F)cc2)n1N)C1CCS(=O)(=O)C1 (configuration not stated)	-0.14
Cc1ccc(NC(=O)CSCC(=O)Nc2sccc2C#N)cc1	-0.08
COc1ccc(NC(=O)N2CCCC2C(=O)NCc2ccccc2Cl)cc1 (configuration not stated)	-1.43
CCCCn1c(N)c(N(CC(C)C)C(=O)c2cccc(S(=O)(=O)N3CC(C)OC(C)C3)c2)c(=O)[nH]c1=O (configuration not stated)	inactive
CC(C)(C)Oc1ncc(Br)c(OC(C)(C)C)n1	inactive
O=C(CNCCC1=CCCCC1)Nc1ccccc1N1CCCCCC1	-8.12 (active)
Cc1c(C(=O)NCCCc2ccccc2)cccc1[N+](=O)[O-]	-1.07
